Laboratory results taken from PMC5540273 (PLoS ONE, 2017).

test system: MAK; details: concentration: 1 μM, replicates: in singlicate; n = 1
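Also: KINOMEscan kinase panel screen.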

| SMILES | %Inh [%] |
| --- | --- |
| Cc1c(Cn2c3ccccc3n3c(=O)cc(N4CCOCC4)nc23)cccc1C(F)(F)F [GSK2306394] | 15 |
| Fc1ccc(-c2nc[nH]c2-c2ccncc2)cc1 [SB-217360] | 5 |
| COc1cccc(CNC(=O)NC2CCN(c3ccnc(Nc4ccc(F)cc4)n3)C2)c1 (centres unmarked) [GSK1379723] | 23 |
| Cc1ccccc1-c1cc(-c2c[nH]nc2-c2ccccn2)ccn1 [GW680061] | 34 |
| COC(=O)C(NC(=O)NC1CCN(c2ccnc(Nc3ccc(F)cc3)n2)C1)c1ccccc1 (centres unmarked) [GSK1379712] | 0 |
| O=C1NC(=O)C(c2ccc(Cl)cc2)=C1Nc1ccc(O)cc1 [SB-340867] | 7 |
| COc1cc2ncnc(Nc3cccc(Br)c3)c2cc1OC.Cl [GI230329] | 34 |
| COC(=O)c1cccc(NC(=O)NC2CCN(c3ccnc(Nc4ccc(F)cc4)n3)C2)c1 (centres unmarked) [GSK1379725] | 16 |
| COc1ccc2cc(-c3nc(-c4ccccc4C(C)C)[nH]c3-c3ccncc3)ccc2c1 [SB-660566] | 0 |
| CC(=O)c1c(C)c2cnc(Nc3ccc(N4CCNCC4)cn3)nc2n(C2CCCC2)c1=O | 0 |
| CCc1ccc(-c2ccc3c(c2)-c2n[nH]cc2S(=O)(=O)N3C)cc1 | 0 |
| CC(=O)c1c(C)c2cnc(Nc3ccn(C)n3)nc2n(C2CCCC2)c1=O | 0 |
| CC(C)c1cc(-c2ccc3c(N)n[nH]c3c2)nc(N)n1 [GSK2250882] | 0 |
| COc1ccc(Nc2nccc(N3CCC(NC(=O)C(C)c4ccc(Cl)cc4)CC3)n2)cc1 (centres unmarked) [GSK1379812] | 64 |
| Cc1ccc(NC(=O)c2ccc(Cl)cc2)cc1-c1ccc(C(=O)Nc2ccncc2)cc1 [GSK1398467] | 0 |
| Cl.Cl.Cl.N#Cc1ccc(CCNc2nccc(-c3cccc(CN4CCNCC4)c3)n2)cc1 [GSK2137462] | 8 |
| CCCCc1nn2ncccc2c1-c1ccnc(NC2CC2)n1 [GW684374] | 19 |
| COc1cccc(NC(=O)Nc2ccc(C)c(-c3ccc(C(=O)Nc4ccncc4)cc3)c2)c1 [GSK1398474] | 100 |
| Cc1ccc(-c2nc(Nc3ccncc3)c3ccccc3n2)s1 [GSK189015] | 36 |

| SMILES | %Inh [%] |
| --- | --- |
| CS(=O)(=O)CCNCc1nc(-c2ccc3ncnc(Nc4ccc(OCc5ccccc5)c(Cl)c4)c3c2)cs1.Cl [GW582764] | 26 |
| COC(=O)c1cccc(NC(=O)NC2CCN(c3ccnc(Nc4ccc(OC)cc4)n3)C2)c1 (centres unmarked) [GSK1379746] | 15 |
| CC[C@@H]1CO[C@H](C(=O)Nc2ccccc2)CN1c1cc(-c2ccc3c(N)n[nH]c3c2)nc(NC)n1 [GSK2376236] | 21 |
| CS(=O)(=O)Cc1ccc(Nc2nccc(-c3c(-c4cccc(NC(=O)C5CCCCC5)c4)nn4ncccc34)n2)cc1 [GSK350559] | 0 |
| CSc1ccc(-c2nc3n(c2-c2ccncc2)CCC3)cc1 [SKF-105561] | 0 |
| Cc1cnc(N)c(/C=C/c2cncc(C(=O)NCCc3ccc(Cl)cc3Cl)c2)c1.Cl [GSK190937] | 9 |
| CNC(=O)c1ccc(C)c(-n2c(C)cc(OCc3ccc(F)cc3F)c(Br)c2=O)c1 | 0 |
| CCn1c(-c2c(N)noc2C)nc2cnccc21 [SB-737856] | 0 |
| O=c1cc(N2CCOCC2)nc2n(Cc3ccccc3F)ccn12 [GSK2297428] | 8 |
| Fc1ccc(-c2nc3n(c2-c2ccncc2)CCS3)cc1 [GI98581] | 63 |
| Fc1ccc(-c2nn3cccc(F)c3c2-c2ccncc2)cc1 [GW475620] | 0 |
| COc1ccc(CSc2nnc(-c3ccc4nccn4c3)o2)cc1C(F)(F)F | 0 |
| CC(C)c1ccc(O)cc1Nc1ccnc2ccc(C(F)(F)F)cc12 [GW482059] | 25 |
| Cc1ccc(NC(=O)Nc2ccccc2F)cc1-c1ccc(C(=O)Nc2ccncc2)cc1 [GSK1398477] | 30 |
| Cc1ccc(NC(=O)Nc2ccc(Cl)cc2)cc1-c1ccc(C(=O)Nc2ccncc2)cc1 [GSK1398472] | 18 |
| Cc1c(Cn2c(C)c(C)n3c(=O)cc(N4CCOCC4)nc23)cccc1C(F)(F)F [GSK2328680] | 16 |
| O=C(Nc1n[nH]c2nc(-c3cccs3)c(Br)cc12)C1CC1 [SB-735297] | 34 |
| Cc1cccc2c(-c3ccncn3)c(-c3ccc(F)cc3)nn12 [GW515532] | 57 |

test system: MAP3K15; details: concentration: 1 μM, replicates: in singlicate; n = 1

| SMILES | %Inh [%] |
| --- | --- |
| Cc1c(Cn2c3ccccc3n3c(=O)cc(N4CCOCC4)nc23)cccc1C(F)(F)F [GSK2306394] | 0 |
| Fc1ccc(-c2nc[nH]c2-c2ccncc2)cc1 [SB-217360] | 3 |
| COc1cccc(CNC(=O)NC2CCN(c3ccnc(Nc4ccc(F)cc4)n3)C2)c1 (centres unmarked) [GSK1379723] | 0 |
| Cc1ccccc1-c1cc(-c2c[nH]nc2-c2ccccn2)ccn1 [GW680061] | 0 |
| COC(=O)C(NC(=O)NC1CCN(c2ccnc(Nc3ccc(F)cc3)n2)C1)c1ccccc1 (centres unmarked) [GSK1379712] | 0 |
| O=C1NC(=O)C(c2ccc(Cl)cc2)=C1Nc1ccc(O)cc1 [SB-340867] | 7 |
| COc1cc2ncnc(Nc3cccc(Br)c3)c2cc1OC.Cl [GI230329] | 0 |
| COC(=O)c1cccc(NC(=O)NC2CCN(c3ccnc(Nc4ccc(F)cc4)n3)C2)c1 (centres unmarked) [GSK1379725] | 0 |
| COc1ccc2cc(-c3nc(-c4ccccc4C(C)C)[nH]c3-c3ccncc3)ccc2c1 [SB-660566] | 17 |
| CC(=O)c1c(C)c2cnc(Nc3ccc(N4CCNCC4)cn3)nc2n(C2CCCC2)c1=O | 0 |
| CCc1ccc(-c2ccc3c(c2)-c2n[nH]cc2S(=O)(=O)N3C)cc1 | 0 |
| CC(=O)c1c(C)c2cnc(Nc3ccn(C)n3)nc2n(C2CCCC2)c1=O | 0 |
| CC(C)c1cc(-c2ccc3c(N)n[nH]c3c2)nc(N)n1 [GSK2250882] | 0 |
| COc1ccc(Nc2nccc(N3CCC(NC(=O)C(C)c4ccc(Cl)cc4)CC3)n2)cc1 (centres unmarked) [GSK1379812] | 0 |
| Cc1ccc(NC(=O)c2ccc(Cl)cc2)cc1-c1ccc(C(=O)Nc2ccncc2)cc1 [GSK1398467] | 0 |
| Cl.Cl.Cl.N#Cc1ccc(CCNc2nccc(-c3cccc(CN4CCNCC4)c3)n2)cc1 [GSK2137462] | 0 |
| CCCCc1nn2ncccc2c1-c1ccnc(NC2CC2)n1 [GW684374] | 0 |
| COc1cccc(NC(=O)Nc2ccc(C)c(-c3ccc(C(=O)Nc4ccncc4)cc3)c2)c1 [GSK1398474] | 0 |
| Cc1ccc(-c2nc(Nc3ccncc3)c3ccccc3n2)s1 [GSK189015] | 12 |

| SMILES | %Inh [%] |
| --- | --- |
| CS(=O)(=O)CCNCc1nc(-c2ccc3ncnc(Nc4ccc(OCc5ccccc5)c(Cl)c4)c3c2)cs1.Cl [GW582764] | 0 |
| COC(=O)c1cccc(NC(=O)NC2CCN(c3ccnc(Nc4ccc(OC)cc4)n3)C2)c1 (centres unmarked) [GSK1379746] | 0 |
| CC[C@@H]1CO[C@H](C(=O)Nc2ccccc2)CN1c1cc(-c2ccc3c(N)n[nH]c3c2)nc(NC)n1 [GSK2376236] | 0 |
| CS(=O)(=O)Cc1ccc(Nc2nccc(-c3c(-c4cccc(NC(=O)C5CCCCC5)c4)nn4ncccc34)n2)cc1 [GSK350559] | 38 |
| CSc1ccc(-c2nc3n(c2-c2ccncc2)CCC3)cc1 [SKF-105561] | 16 |
| Cc1cnc(N)c(/C=C/c2cncc(C(=O)NCCc3ccc(Cl)cc3Cl)c2)c1.Cl [GSK190937] | 0 |
| CNC(=O)c1ccc(C)c(-n2c(C)cc(OCc3ccc(F)cc3F)c(Br)c2=O)c1 | 0 |
| CCn1c(-c2c(N)noc2C)nc2cnccc21 [SB-737856] | 0 |
| O=c1cc(N2CCOCC2)nc2n(Cc3ccccc3F)ccn12 [GSK2297428] | 0 |
| Fc1ccc(-c2nc3n(c2-c2ccncc2)CCS3)cc1 [GI98581] | 0 |
| Fc1ccc(-c2nn3cccc(F)c3c2-c2ccncc2)cc1 [GW475620] | 0 |
| COc1ccc(CSc2nnc(-c3ccc4nccn4c3)o2)cc1C(F)(F)F | 13 |
| CC(C)c1ccc(O)cc1Nc1ccnc2ccc(C(F)(F)F)cc12 [GW482059] | 13 |
| Cc1ccc(NC(=O)Nc2ccccc2F)cc1-c1ccc(C(=O)Nc2ccncc2)cc1 [GSK1398477] | 0 |
| Cc1ccc(NC(=O)Nc2ccc(Cl)cc2)cc1-c1ccc(C(=O)Nc2ccncc2)cc1 [GSK1398472] | 0 |
| Cc1c(Cn2c(C)c(C)n3c(=O)cc(N4CCOCC4)nc23)cccc1C(F)(F)F [GSK2328680] | 0 |
| O=C(Nc1n[nH]c2nc(-c3cccs3)c(Br)cc12)C1CC1 [SB-735297] | 41 |
| Cc1cccc2c(-c3ccncn3)c(-c3ccc(F)cc3)nn12 [GW515532] | 0 |
